This note sets out measurements from PubChem BioAssay AID504339 (National Center for Advancing Translational Sciences (NCATS), 2011).

The whole screen tested about 390,000 compounds, of which about 17,000 (4.4%) were called active. Roughly 8% stayed inconclusive and do not appear here. This is one part of a sample in which actives are shown more often than they occur. A number with no mark means an inactive call. The call rests on the fitted dose curve; in most records, active means well fitted inhibition curve with a large enough effect; inconclusive means small, poorly fitted or top-dose-only effect; inactive means no such curve, though single readings can be large or run the other way.
On the % scale 0 is the no-effect control and ±100 the full control effect; potency means the concentration at half of the fitted maximal effect.

In this experiment the target is Lysine-specific demethylase 4A (Homo sapiens) (UniProt O75164). Kind of experiment: qHTS Assay for Inhibitors of JMJD2A-Tudor Domain. Further: nearly all actives have a fitted effect of over 50% in size. As to conditions: AlphaScreen JMJD2A-Tudor / H3K4me3 peptide binding; series mostly up to 114 µM; activity change, negative = inhibition: at the top concentration. In general terms: In qHTS, concentration-response curves come from the screen itself.
Chain of Lysine-specific demethylase 4A (Homo sapiens) (O75164 whole entry, looked up, the tested form may be a part): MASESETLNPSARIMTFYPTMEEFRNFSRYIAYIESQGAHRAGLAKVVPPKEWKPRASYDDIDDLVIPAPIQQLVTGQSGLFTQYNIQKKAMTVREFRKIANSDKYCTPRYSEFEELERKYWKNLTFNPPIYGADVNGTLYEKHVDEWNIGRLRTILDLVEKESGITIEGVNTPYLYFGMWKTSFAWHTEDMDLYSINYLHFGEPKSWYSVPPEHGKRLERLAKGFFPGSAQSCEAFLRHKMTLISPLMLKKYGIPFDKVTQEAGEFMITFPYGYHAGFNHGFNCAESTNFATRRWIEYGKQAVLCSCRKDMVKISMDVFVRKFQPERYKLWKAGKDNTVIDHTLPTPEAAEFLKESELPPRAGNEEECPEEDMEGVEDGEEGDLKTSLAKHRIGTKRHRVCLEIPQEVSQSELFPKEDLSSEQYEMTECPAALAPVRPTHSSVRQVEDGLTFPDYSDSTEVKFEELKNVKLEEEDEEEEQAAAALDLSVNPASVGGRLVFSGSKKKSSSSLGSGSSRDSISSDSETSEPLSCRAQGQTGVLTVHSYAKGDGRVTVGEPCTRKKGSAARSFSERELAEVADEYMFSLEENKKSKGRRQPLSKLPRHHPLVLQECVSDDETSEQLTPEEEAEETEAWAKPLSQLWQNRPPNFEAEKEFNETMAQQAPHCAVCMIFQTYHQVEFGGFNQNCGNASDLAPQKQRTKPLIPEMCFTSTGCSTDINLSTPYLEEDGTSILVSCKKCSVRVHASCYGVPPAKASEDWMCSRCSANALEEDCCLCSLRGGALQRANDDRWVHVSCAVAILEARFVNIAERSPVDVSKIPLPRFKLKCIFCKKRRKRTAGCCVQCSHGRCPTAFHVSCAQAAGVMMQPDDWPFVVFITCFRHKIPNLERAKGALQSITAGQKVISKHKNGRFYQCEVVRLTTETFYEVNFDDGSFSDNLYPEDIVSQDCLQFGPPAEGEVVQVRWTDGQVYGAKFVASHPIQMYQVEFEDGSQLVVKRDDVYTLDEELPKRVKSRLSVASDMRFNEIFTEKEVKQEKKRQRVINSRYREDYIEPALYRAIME
For the compound `Cc1ccc(C(=O)Nc2c(C(=O)NC(C)(C)C)oc3ccccc23)cc1`, the “activity change, negative = inhibition” value is 6.8%.
`COc1cc2nc(NCC(C)c3ccccc3)n3nc(-c4ccccc4)nc3c2cc1OC` (stereo not given): the “activity change, negative = inhibition” value is -26.5%.
Turning to `CCCn1c2ccccc2c2cnn(CC(=O)N(CC)c3cc(C)ccc3C)c(=O)c21`, the “activity change, negative = inhibition” value is -20.1%.
For the compound `COc1ccc(-c2cc(C3CCN(c4ncccc4[N+](=O)[O-])CC3)[nH]n2)cc1`, the Potency is 56.2 µM (active).
On to `CCCc1cc(-c2n[nH]c(=S)n2Cc2ccccc2)cs1`, for which the “activity change, negative = inhibition” value is -26%.
Regarding `Clc1ccccc1CSc1nncn2c1cc1occc12`, the “activity change, negative = inhibition” value was -27.5%.
On to `CCOC(=O)N1CCN(C(=O)C2CCN(S(=O)(=O)c3cc(Cl)ccc3OCC)CC2)CC1`, for which the “activity change, negative = inhibition” value was -10.4%.
For `CCOc1ccc(CN2CCCN(C)CC2)cc1`, the Potency is 3.55 µM (active).
On to `COc1ccc2c(c1)c(=O)c(C(=O)c1ccccc1)cn2CC(=O)Nc1ccc2c(c1)OCCO2`, for which the “activity change, negative = inhibition” value was -21.2%.
`COc1ccc(-c2noc(CSc3nc(C)cc(=O)[nH]3)n2)cc1OC`: the “activity change, negative = inhibition” value is -10.4%.
Turning to `Cc1cccc(CSc2nc3ccncc3n2CC(=O)N(C)C2CCCCC2)c1`, the “activity change, negative = inhibition” value is -8.05%.
In the case of `COc1ccc(C2Sc3ccccc3NC3=C2C(=O)c2ccccc23)c(OC)c1OC` (stereo not given), the Potency is 14.1 µM (active).
In the case of `Cc1ccc(C(=O)Nc2ccc(OCc3cc(=O)n4c(C)csc4n3)cc2)cc1`, the “activity change, negative = inhibition” value was -22.5%.
For `CCOc1cccc(CNC(=O)c2ccc(N3CCCC3)c(NC(=O)Nc3ccccc3CC)c2)c1`, the “activity change, negative = inhibition” value was -9.27%.
Take `Nc1cc(N)nc(SCc2ccc(Cl)cc2)n1`: the “activity change, negative = inhibition” value was -23.1%.
As for `Cc1ccc(C(C)C)cc1OCCN1CCCC1`, the Potency is 79.4 µM (active).
With `Cc1ccc(C(=O)Nc2ccc(C)c(S(=O)(=O)N(C)C)c2)s1`, the “activity change, negative = inhibition” value was -9.67%.
For `CN(CC(=O)NCc1ccc(Cl)cc1)S(=O)(=O)c1cccs1`, the Potency was 89.1 µM (active).
On to `O=C(Nc1nnc(C2CC(=O)N(c3ccc(Cl)cc3)C2)s1)c1ccco1` (stereo not given), for which the “activity change, negative = inhibition” value was -10.6%.
For the compound `COc1ccc(-n2c(C)nc3c(cnn3-c3ccc(F)cc3)c2=O)cc1`, the “activity change, negative = inhibition” value is -6%.
For `O=C(O)C1CC=CC2CCN(C3CCCCC3)C(=O)C21` (stereo not given), the “activity change, negative = inhibition” value was -6.21%.
As to `COc1ccc2oc(=O)cc(CN3CCOCC3)c2c1`, the “activity change, negative = inhibition” value is -5.65%.
Take `O=C(O)c1c(CNCc2cccc(F)c2)c2ccccc2n1Cc1ccccc1`: the “activity change, negative = inhibition” value is -20.5%.
Regarding `COc1cccc(CNC(=O)c2cc(=O)[nH]c3ccc(S(=O)(=O)N4CCCCC4)cc23)c1`, the “activity change, negative = inhibition” value is 0.683%.
`CCOc1ccc(Nc2nc(Cl)nc(N3CCN(c4ccc(OC)cc4)CC3)n2)cc1`: the Potency is 44.7 µM (active).
Take `COc1cc(NC(=O)CSc2nc3nc(C)c(Cc4ccc(C)cc4)c(C)n3n2)cc(OC)c1OC`: the “activity change, negative = inhibition” value was -27.7%.
On to `CCOC(=O)c1c(C)[nH]c(C)c1S(=O)(=O)N(C)CC(=O)N1CCN(c2ccccc2)CC1`, for which the “activity change, negative = inhibition” value was -26.3%.
On the same count and under the same terms, under `CCOC(=O)CSc1ncc(-c2cccc(Cl)c2)cn1` stands 77.5%.
For `CC(C)CNc1ncnc2c1nnn2C`, the “activity change, negative = inhibition” value is -14.6%.
Regarding `COc1ccc(OC)c(CNC(=O)c2c3c(nc4ccccc24)C(=O)N(C2CCCCC2)C3)c1`, the “activity change, negative = inhibition” value was -18%.
The same measure, in the same setting: under `Cc1ccc(Cl)cc1NC(=O)NC1COc2ccccc2C1` (stereo not given) stands -16.9%.
Regarding `S=c1[nH]nc(COc2ccccc2)n1-c1ccccc1`, the Potency is 12.6 µM (active).
Take `Cc1ccc(NC(=O)/C(=C\c2ccccc2)NC(=O)c2ccco2)cc1`: the “activity change, negative = inhibition” value was -1.39%.
Take `COc1ccccc1/C=C/c1nc(C#N)c(NC(C)c2ccccc2)o1` (stereo not given): the “activity change, negative = inhibition” value was -14.2%.
On to `CCOC(=O)c1sc2nc(CSCC(=O)OCc3ccc(C(=O)OC)o3)[nH]c(=O)c2c1C`, for which the “activity change, negative = inhibition” value is -18.7%.
For the compound `CCOc1ccc(CNC(=O)C2CCCN(S(=O)(=O)N(CC)c3ccc(OCC)cc3)C2)cc1` (stereo not given), the “activity change, negative = inhibition” value is -11%.
Take `CCOC(=O)c1cnc(SCC(=O)NCc2ccco2)nc1N`: the “activity change, negative = inhibition” value is -19.4%.
`COc1cc(OC)c(C(=O)Nc2ccccc2-c2ccccc2)cc1OC`: the “activity change, negative = inhibition” value is -24%.
`CCC(=O)N1c2ccccc2CC1C(=O)N1CCN(c2ccccc2)CC1` (stereo not given): the “activity change, negative = inhibition” value was -6.62%.
For the compound `C/C=C(/C)C(=O)Nc1cccc(C2=NOC3(C2)C[C@@H](C(N)=O)N(C(=O)C2(C)CC2)C3)c1` (stereo not given in full), the “activity change, negative = inhibition” value was -9.09%.
The same measure, in the same setting: under `O=C(NCC(c1ccc2c(c1)OCO2)N1CCN(c2ccccc2)CC1)C(=O)Nc1ccccc1F` (stereo not given) stands -30%.
Same read-out and setting: under `Cc1ccc(-c2onc(C)c2C)cc1S(=O)(=O)Nc1ccccn1` stands -2.92%.
`CCS(=O)(=O)C1=NSC2=NC(=O)/C(=C\c3ccc(OS(=O)(=O)c4ccccc4)cc3)C(=N)N21`: the Potency is 44.7 µM (active).
On to `CCN(C(=O)Cc1nc(N)n[nH]1)C1(C(=O)Nc2ccccc2)CCCCC1`, for which the Potency was 100 µM (active).
For `Brc1ccccc1CN1CCC(Cc2ccccc2)CC1`, the Potency was 0.794 µM (active).
As to `Cc1ccc(Cl)cc1NC(=O)Cc1ccc(-n2c(C)nc3cccnc32)cc1`, the “activity change, negative = inhibition” value is -6.21%.
Regarding `CC(=O)c1ccc(NC(=O)C2CC(=O)Nc3nc4ccccc4n32)cc1` (stereo not given), the “activity change, negative = inhibition” value was -17.3%.
In the case of `CCOC(=O)N1CCN(CCC(=O)Nc2cc(OC)ccc2OC)CC1`, the “activity change, negative = inhibition” value is -18.9%.
Regarding `O=C(Nc1cc(C(F)(F)F)ccc1Cl)c1nc2ccccc2nc1N1CCCCC1`, the “activity change, negative = inhibition” value is -28%.
On to `Cc1sc2nc(CSCC(=O)NC3CCCCC3)[nH]c(=O)c2c1C`, for which the “activity change, negative = inhibition” value is -13.1%.
